# Assay results reported in PubChem BioAssay (EPA / NIEHS).
# Results filed as inconclusive are left out. Active and inactive are the calls of the source. Rule for the calls: active = hit-call score of the fitted dose curve at least 0.9, where 1 is the maximum; inconclusive = response in the unintended direction; inactive = score below 0.9.
# Read-out: Cytochrome P450 3A4 (Homo sapiens) (UniProt P08684)
# Test: CLD_CYP3A4_6hr: CellzDirect (CLD) Gene Expression Assay for xenobiotic metabolism (CYP3A4) at 6 hours (AID 2283680)
# Procedure: CLD_6hr is a cell-based, multiplexed-readout assay that uses hepatocyte, a human liver primary cell, with measurements taken at 6 hours after chemical dosing in a 96-well plate.CLD_CYP3A4_6hr is one of 16 assay component(s) measured or calculated from the CLD_6hr assay. It is designed to make measurements of mRNA induction, a form of inducible reporter, as detected with chemiluminescence signals by Quantitative Nuclease Protection Assay (qNPA) technology.Data from the assay component CLD_CYP3A4_6hr was analyzed at the endpoint, CLD_CYP3A4_6hr, in the positive analysis fitting direction relative to DMSO as the negative control and baseline of activity. Using a type of inducible reporter, gain-of-signal activity can be used to understand changes in the reporter gene as they relate to the gene CYP3A4. Furthermore, this assay endpoint can be referred to as a primary readout. To generalize the intended target to other relatable targets, this assay endpoint is annotated to the cyp intended target family, where subfamily is xenobiotic metabolism.
# Human hepatocyte cultures were treated daily for two consecutive days with fresh dosing solutions containing appropriate concentrations of the 320 ToxCast chemicals (chemical identities were blinded to CellzDirect and other ToxCast collaborators), vehicle control (0.2% DMSO), and positive control inducers as summarized in Table 1. Due to the large number of treatment groups and chemicals examined, the ToxCast chemicals were divided into two groups (spanning two independent cultures of hepatocytes from separate donor preparations (Hu778: ToxCast plates 1 and 2; Hu776: ToxCast plates 3 and 4). Each preparation of human hepatocyte cultures was treated with respective vehicle control, medium only control, set of six positive controls/reference chemicals for the five hepatic receptor pathways, and a subset of eight of the ToxCast chemicals (indoxacarb, pyrithiobac-sodium, norflurazon, cyhalofop-butyl, methomyl, thiram, acetochlor, and propiconazole). These replicate data, coupled with internal replicates designed within the blinded ToxCast chemical library, provided additional data to evaluate interindividual differences between hepatocyte preparations and their potential impact on chemical profiles.Cell morphology and integrity were evaluated using phase-contrast microscopy as an indicator of hepatocyte cell health (Tyson & Green, 1987). Cultures for each treatment group (i.e., media, vehicle [0.2% DMSO], positive control inducers [multiple concentrations], and the ToxCast chemicals [multiple concentrations]) were observed and cell morphology was assessed relative to vehicle control cultures at each harvest time point (0, 6, 24, or 48 h). […] Images were evaluated at the conclusion of the study to assess changes in cell integrity and account for the effects of chemical exposure on uncharacteristic changes in concentration-dependent gene expression profiles. The results from these determinations of apparent cytotoxicity were annotated (yes/no) alongside the corresponding qNPA data for reference.At the conclusion of each treatment period, hepatocyte cultures (96-well) were washed with 1 volume of HBSS, lysed by addition of 25 ul ArrayPlate lysis buffer (HTG, Tucson, AZ), and 70 ul/well of Denaturation Oil, denatured by incubation at 95C for 10 min, and frozen at approximately -70C until analysis by nuclease protection assay (qNPA) (Roberts et al., 2007). For qNPA analysis, cell lysates were thawed at 50C for approximately 30 min, qNPA probes were added, and samples were incubated at 95C for 10 min to begin the detection process by denaturing the target RNA, dissociating the duplexes and secondary structure hybridization. At the conclusion of the hybridization period, S1 nuclease reagent was added to each sample to digest all nonprotected nucleotides at 50C for 60-90 min. […]
# Sequence of Cytochrome P450 3A4 (Homo sapiens) (P08684 whole entry, looked up): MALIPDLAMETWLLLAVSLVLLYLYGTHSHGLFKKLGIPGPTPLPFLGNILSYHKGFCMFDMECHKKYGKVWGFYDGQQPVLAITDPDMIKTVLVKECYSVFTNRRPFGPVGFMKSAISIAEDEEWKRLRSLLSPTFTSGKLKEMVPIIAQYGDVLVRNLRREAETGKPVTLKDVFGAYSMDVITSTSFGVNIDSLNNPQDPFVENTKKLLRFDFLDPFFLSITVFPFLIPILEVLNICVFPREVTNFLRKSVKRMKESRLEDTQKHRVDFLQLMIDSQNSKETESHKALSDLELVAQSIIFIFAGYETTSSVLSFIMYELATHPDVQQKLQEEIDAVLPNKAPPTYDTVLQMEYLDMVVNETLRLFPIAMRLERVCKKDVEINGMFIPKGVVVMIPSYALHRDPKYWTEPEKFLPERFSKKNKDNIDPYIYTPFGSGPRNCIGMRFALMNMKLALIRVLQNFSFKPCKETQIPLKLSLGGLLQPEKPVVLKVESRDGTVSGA
Structure (SMILES),outcome,AC50
Cc1[nH]c(=O)n(C(C)(C)C)c(=O)c1Cl,inactive,–
CCS(=O)(=O)c1cccnc1S(=O)(=O)NC(=O)Nc1nc(OC)cc(OC)n1,inactive,–
CCCN(CCOc1c(Cl)cc(Cl)cc1Cl)C(=O)n1ccnc1,inactive,–
CCOC1Oc2ccc(OS(C)(=O)=O)cc2C1(C)C (stereo not given),inactive,–
COC(=O)c1ccccc1S(=O)(=O)NC(=O)N(C)c1nc(C)nc(OC)n1,inactive,–
COP(=O)(OC)OC=C(Cl)Cl,inactive,–
COc1nn(CSP(=S)(OC)OC)c(=O)s1,inactive,–
CCOc1nc(NC)nc(NC(=O)NS(=O)(=O)c2ccccc2C(=O)OC)n1,inactive,–
C#CCN1C(=O)COc2cc(F)c(N3C(=O)C4=C(CCCC4)C3=O)cc21,inactive,–
O=C(O)COc1ccc(Cl)cc1Cl,–,490 nM (active)
CC[C@H](C)[C@H]1O[C@]2(C=C[C@@H]1C)C[C@@H]1C[C@@H](C/C=C(\C)[C@@H](O[C@H]3C[C@H](OC)[C@@H](O[C@H]4C[C@H](OC)[C@@H](O)[C@H](C)O4)[C@H](C)O3)[C@@H](C)/C=C/C=C3\CO[C@@H]4[C@H](O)C(C)=C[C@@H](C(=O)O1)[C@]34O)O2 (tested in a mixture with another compound),inactive,–
CNC(=O)CSP(=S)(OC)OC,inactive,–
O=C(O)CCCOc1ccc(Cl)cc1Cl,inactive,–
CCc1ccc(C(=O)NN(C(=O)c2cc(C)cc(C)c2)C(C)(C)C)cc1,–,708 nM (active)
CNC(=O)Oc1cccc(N=CN(C)C)c1,inactive,–
CCOCN(C(=O)CCl)c1c(C)cccc1CC,–,328 nM (active)
CCN(CC)C(=O)SCc1ccc(Cl)cc1,–,20000 nM (active)
CNC(=O)Oc1ccccc1OC(C)C,inactive,–

Structure (SMILES),outcome,AC50
Clc1ccccc1-c1nnc(-c2ccccc2Cl)nn1,inactive,–
CCC(C)(NC(=O)c1cc(Cl)c(C)c(Cl)c1)C(=O)CCl (stereo not given),inactive,–
CC(C)(C)C(O)/C(=C\c1ccc(Cl)cc1Cl)n1cncn1 (stereo not given),–,1890 nM (active)
CCC(C)Nc1c([N+](=O)[O-])cc(C(C)(C)C)cc1[N+](=O)[O-] (stereo not given),–,1200 nM (active)
CCCN(CCC)c1c([N+](=O)[O-])cc(C(F)(F)F)cc1[N+](=O)[O-],inactive,–
O=S1OCC2C(CO1)C1(Cl)C(Cl)=C(Cl)C2(Cl)C1(Cl)Cl (stereo not given),–,9060 nM (active)
N#CN,inactive,–
O=C(Nc1ccccc1)Nc1cnns1,inactive,–
Cc1cc(C)nc(NC(=O)NS(=O)(=O)c2ccccc2C(=O)OC2COC2)n1,inactive,–
ClC1C(Cl)C(Cl)C(Cl)C(Cl)C1Cl (stereo not given),inactive,–
C[C@H]1[C@H](c2ccc(Cl)cc2)SC(=O)N1C(=O)NC1CCCCC1,–,1900 nM (active)
OCCOc1ccccc1,inactive,–
CC1(C)C(C=C(Cl)Cl)C1C(=O)OC(C#N)c1ccc(F)c(Oc2ccccc2)c1 (stereo not given),inactive,–
COP(=S)(OC)Oc1ccc(SC)c(C)c1,inactive,–
COP(=S)(OC)Oc1ccc([N+](=O)[O-])cc1,inactive,–
CC(C)OC(=O)Nc1cccc(Cl)c1,–,12200 nM (active)
CCC(C)(C)C(=O)OC1=C(c2ccc(Cl)cc2Cl)C(=O)OC12CCCCC2,inactive,–
